{
  "source": "the supplement of paper PMC10849652",
  "note": "About 8,800 targets were measured; listed, in parts, are those with a hit and a random draw of the rest. About 0.5% of all pairs of compound and target were hits. Values without a mark were called inactive.",
  "data": [
    {"compound": "NCC(=O)Nc1ccc(-n2nc(C(F)(F)F)cc2-c2ccc3c(ccc4ccccc43)c2)cc1", "assay": "log2 fold change, soluble protein after heating vs DMSO (PISA); higher = thermal stabilisation; K562 lysate, 10 uM; active = over 0.2 and 3.5 SD of the protein, either way, in both replicates (recomputed)", "outline": "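Thermal stability, expressed as log-two fold change relative to solvent controls, is given from duplicates. Crude K562 extract in PBS pH 7.4 with 1 mM MgCl2, at 1 mg/mL protein, was treated with 10 μM compound for 30 min and heated in aliquots for 3 min across 48°C-58°C. After pooling, adjustment to 0.5% NP-40 at 4°C and centrifugation at 21,000xg for 90 min, supernatant protein was measured by TMTpro 16plex LC-MS/MS with channel sums equalised.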", "values": [
      {"target": "LY6E (UniProt Q16553)", "sequence (Q16553 whole entry, looked up)": "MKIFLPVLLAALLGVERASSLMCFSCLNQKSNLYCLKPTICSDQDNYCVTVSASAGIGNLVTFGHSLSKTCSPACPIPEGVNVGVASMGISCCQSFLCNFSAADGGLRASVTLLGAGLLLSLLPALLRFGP", "log2 fold change": 0.165},
      {"target": "LIMK1 (UniProt P53667)", "log2 fold change": -0.127},
      {"target": "MAP4K4 isoform 3 (UniProt O95819)", "log2 fold change": 0.041},
      {"target": "MBD2 (UniProt Q9UBB5)", "log2 fold change": 0.018},
      {"target": "MED8 isoform 2 (UniProt Q96G25)", "sequence (Q96G25 whole entry, looked up)": "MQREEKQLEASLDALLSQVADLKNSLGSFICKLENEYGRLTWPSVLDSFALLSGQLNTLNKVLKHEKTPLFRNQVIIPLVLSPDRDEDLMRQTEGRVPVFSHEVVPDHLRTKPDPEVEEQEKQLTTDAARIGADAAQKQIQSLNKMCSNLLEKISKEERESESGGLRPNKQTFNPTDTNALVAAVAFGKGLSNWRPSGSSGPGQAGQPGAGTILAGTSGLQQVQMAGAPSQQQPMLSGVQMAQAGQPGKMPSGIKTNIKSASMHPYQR", "log2 fold change": 0.019},
      {"target": "LAMP1 (UniProt P11279)", "log2 fold change": 0.007},
      {"target": "LPCAT1 (UniProt Q8NF37)", "log2 fold change": -0.011},
      {"target": "MPZL1 (UniProt O95297)", "log2 fold change": -0.059},
      {"target": "LRRC9 (UniProt Q6ZRR7)", "log2 fold change": 0.106},
      {"target": "MDM1 (UniProt Q8TC05)", "sequence (Q8TC05 whole entry, looked up)": "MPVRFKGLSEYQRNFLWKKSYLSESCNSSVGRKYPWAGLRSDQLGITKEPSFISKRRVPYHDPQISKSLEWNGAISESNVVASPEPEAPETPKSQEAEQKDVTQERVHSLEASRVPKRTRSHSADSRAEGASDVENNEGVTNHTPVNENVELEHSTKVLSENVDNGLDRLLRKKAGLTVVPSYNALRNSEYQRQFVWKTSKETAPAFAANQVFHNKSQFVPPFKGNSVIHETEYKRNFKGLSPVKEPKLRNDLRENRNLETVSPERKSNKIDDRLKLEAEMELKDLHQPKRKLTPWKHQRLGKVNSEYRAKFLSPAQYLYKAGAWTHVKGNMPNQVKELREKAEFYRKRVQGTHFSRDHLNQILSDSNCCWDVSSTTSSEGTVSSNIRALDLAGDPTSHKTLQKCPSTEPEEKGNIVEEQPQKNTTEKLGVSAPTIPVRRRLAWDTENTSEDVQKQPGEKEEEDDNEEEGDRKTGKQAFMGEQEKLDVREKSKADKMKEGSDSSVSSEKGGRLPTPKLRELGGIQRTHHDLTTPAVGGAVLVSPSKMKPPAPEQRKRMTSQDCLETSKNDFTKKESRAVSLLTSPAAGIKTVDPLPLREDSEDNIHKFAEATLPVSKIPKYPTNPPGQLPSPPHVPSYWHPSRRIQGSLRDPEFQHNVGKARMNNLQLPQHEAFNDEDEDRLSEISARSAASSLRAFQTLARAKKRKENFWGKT", "log2 fold change": 0.056},
      {"target": "LIMK2 isoform 3 (UniProt P53671)", "log2 fold change": -0.011},
      {"target": "MIF (UniProt P14174)", "sequence (P14174 whole entry, looked up)": "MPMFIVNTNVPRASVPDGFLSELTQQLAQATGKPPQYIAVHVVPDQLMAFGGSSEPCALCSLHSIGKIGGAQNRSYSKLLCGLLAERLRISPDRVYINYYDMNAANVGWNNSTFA", "log2 fold change": 0.048},
      {"target": "LRP1 (UniProt Q07954)", "log2 fold change": 0.233},
      {"target": "MAP3K6 (UniProt O95382)", "sequence (O95382 whole entry, looked up)": "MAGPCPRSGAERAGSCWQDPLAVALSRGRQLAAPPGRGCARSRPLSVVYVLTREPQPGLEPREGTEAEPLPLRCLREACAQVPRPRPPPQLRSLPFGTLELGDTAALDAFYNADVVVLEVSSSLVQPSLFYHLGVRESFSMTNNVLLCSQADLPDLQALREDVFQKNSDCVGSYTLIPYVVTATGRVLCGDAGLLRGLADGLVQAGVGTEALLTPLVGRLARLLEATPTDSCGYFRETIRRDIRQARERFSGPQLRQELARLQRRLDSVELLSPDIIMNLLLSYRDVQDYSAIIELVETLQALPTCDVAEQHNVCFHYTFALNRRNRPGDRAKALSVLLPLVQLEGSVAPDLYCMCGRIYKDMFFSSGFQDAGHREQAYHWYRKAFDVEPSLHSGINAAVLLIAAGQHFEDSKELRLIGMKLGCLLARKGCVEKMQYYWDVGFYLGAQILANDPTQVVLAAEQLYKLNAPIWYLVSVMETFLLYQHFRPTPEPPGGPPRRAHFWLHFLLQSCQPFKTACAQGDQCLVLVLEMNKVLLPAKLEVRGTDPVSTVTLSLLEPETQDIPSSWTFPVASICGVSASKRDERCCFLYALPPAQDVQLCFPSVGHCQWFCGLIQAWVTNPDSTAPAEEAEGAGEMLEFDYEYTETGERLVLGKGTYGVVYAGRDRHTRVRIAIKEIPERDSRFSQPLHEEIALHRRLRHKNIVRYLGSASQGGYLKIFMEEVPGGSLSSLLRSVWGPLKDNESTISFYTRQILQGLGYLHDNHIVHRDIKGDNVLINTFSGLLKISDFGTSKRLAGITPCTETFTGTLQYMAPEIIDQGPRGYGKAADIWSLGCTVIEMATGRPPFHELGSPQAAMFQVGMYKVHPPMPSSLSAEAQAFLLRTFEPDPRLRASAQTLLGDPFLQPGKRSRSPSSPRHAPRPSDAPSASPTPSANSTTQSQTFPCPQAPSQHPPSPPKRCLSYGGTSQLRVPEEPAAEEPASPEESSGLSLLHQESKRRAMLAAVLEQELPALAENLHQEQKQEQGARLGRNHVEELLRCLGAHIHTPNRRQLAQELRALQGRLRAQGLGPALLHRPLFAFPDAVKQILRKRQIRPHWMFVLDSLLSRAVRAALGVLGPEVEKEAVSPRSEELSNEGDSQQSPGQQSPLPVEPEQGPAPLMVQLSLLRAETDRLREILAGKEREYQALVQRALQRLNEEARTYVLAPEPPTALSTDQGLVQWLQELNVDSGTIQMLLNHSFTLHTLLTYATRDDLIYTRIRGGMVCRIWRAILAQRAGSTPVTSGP", "log2 fold change": -0.088},
      {"target": "LRRC7 (UniProt Q96NW7)", "log2 fold change": -0.097},
      {"target": "LSS (UniProt P48449)", "sequence (P48449 whole entry, looked up)": "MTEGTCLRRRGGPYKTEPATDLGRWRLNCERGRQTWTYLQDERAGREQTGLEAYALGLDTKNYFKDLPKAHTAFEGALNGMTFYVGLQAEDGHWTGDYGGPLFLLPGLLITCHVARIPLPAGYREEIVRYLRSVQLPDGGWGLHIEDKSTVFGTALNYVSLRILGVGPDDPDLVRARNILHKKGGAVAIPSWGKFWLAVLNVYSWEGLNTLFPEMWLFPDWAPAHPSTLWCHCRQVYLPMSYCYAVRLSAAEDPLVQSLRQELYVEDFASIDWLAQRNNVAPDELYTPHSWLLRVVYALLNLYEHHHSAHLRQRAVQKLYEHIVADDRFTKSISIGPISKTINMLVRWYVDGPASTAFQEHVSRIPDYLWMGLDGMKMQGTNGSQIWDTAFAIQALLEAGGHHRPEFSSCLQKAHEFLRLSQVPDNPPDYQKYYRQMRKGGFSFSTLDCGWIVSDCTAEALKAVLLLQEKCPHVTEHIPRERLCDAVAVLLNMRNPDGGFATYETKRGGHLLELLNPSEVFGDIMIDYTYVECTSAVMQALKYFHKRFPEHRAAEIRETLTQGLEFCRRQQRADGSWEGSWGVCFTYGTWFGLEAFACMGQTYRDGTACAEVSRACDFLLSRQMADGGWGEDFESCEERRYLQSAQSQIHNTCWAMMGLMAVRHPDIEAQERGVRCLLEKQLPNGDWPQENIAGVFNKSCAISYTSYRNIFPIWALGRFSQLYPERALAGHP", "log2 fold change": -0.042},
      {"target": "LRRIQ1 (UniProt Q96JM4)", "sequence (Q96JM4 whole entry, looked up)": "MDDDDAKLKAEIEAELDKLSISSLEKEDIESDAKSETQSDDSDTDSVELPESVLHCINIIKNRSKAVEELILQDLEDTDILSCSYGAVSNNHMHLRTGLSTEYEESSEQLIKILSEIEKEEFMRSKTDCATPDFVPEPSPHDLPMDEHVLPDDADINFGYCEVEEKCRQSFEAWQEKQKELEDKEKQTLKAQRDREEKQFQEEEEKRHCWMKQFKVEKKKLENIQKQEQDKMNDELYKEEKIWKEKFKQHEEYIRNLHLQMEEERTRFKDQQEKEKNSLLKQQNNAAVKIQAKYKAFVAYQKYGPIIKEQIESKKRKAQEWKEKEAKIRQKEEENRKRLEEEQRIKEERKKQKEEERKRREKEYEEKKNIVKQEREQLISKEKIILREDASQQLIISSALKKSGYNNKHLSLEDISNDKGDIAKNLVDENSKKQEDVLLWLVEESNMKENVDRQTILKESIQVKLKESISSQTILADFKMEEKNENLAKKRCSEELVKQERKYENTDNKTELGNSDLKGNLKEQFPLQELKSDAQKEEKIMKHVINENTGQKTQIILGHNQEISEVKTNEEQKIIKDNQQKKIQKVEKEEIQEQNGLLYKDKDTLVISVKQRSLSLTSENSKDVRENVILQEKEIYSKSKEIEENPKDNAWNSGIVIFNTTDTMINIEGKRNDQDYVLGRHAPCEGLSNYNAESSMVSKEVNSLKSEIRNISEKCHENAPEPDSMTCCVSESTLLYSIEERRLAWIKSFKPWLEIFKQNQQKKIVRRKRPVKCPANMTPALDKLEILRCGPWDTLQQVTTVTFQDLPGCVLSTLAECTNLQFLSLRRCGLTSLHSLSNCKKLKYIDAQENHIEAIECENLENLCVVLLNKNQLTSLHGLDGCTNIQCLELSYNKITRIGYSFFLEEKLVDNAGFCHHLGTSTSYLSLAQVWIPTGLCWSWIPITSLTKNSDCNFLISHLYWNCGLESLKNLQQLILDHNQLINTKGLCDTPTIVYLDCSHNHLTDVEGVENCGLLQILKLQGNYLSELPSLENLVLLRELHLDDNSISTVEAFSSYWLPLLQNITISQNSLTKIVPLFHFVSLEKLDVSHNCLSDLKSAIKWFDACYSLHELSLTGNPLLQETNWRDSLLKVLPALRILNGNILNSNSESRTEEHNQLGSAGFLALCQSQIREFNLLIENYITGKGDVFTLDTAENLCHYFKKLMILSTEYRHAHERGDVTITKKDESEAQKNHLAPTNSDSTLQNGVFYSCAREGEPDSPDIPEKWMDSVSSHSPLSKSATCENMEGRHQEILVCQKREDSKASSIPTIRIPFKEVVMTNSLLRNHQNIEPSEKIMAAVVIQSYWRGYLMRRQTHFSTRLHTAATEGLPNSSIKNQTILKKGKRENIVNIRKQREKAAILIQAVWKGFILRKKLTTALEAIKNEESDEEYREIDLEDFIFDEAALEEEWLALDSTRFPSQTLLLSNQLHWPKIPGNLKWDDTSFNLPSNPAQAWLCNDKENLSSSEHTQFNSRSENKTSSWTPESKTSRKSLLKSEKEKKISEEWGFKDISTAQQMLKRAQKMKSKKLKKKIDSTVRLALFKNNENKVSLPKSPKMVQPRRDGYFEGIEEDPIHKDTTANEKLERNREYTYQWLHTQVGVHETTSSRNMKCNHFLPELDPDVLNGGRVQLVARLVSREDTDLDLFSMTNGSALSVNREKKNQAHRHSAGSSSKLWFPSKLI", "log2 fold change": 0.056}
    ]}
  ]
}
